Results published in PubChem BioAssay AID1159580 (chemical genetic matrix, 2015).
Hit rate of the full screen: of about 5,500 compounds, about 2,000 (36%) were called active. About 18% were inconclusive and are not listed. Rule as the data show it: active = normalized growth mostly below about 0.91 (no sharp cut-off); inconclusive = no clear call, values can overlap the other calls; inactive = mostly above about 0.92. The list shows a part of the results.

Assay: chemical genetic growth profiling, strain panel (AID 1159580);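 also: tested at 20 µM; growth read once vehicle control cultures reached saturation at 30 °C; 1 = growth at the plate median or of vehicle wells; lower values mean less growth of the strain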
Details: growth OD
[1] = S. cerevisiae deletion strains, locus YAL013W, strain DEP1, hits give low values
[2] = S. cerevisiae deletion strains, locus YGR078C, strain PAC10, hits give low values
[3] = S. cerevisiae deletion strains, locus YJR075W, strain HOC1, hits give low values
[4] = S. cerevisiae deletion strains, locus YMR307W, strain GAS1, hits give low values
[5] = S. cerevisiae deletion strains, locus YNL322C, strain KRE1, hits give low values
[6] = S. cerevisiae deletion strains, locus YPL055C, strain LGE1, hits give low values
[7] = S. cerevisiae deletion strains, locus YBR229C, strain ROT2, hits give low values
[8] = S. cerevisiae deletion strains, locus YDL101C, strain DUN1, hits give low values
[9] = S. cerevisiae deletion strains, locus YDR150W, strain NUM1, hits give low values
[10] = S. cerevisiae deletion strains, locus YEL061C, strain CIN8, hits give low values
[11] = S. cerevisiae deletion strains, locus YHR030C, strain SLT2, hits give low values
[12] = S. cerevisiae deletion strains, locus YHR087W, strain rtc3, hits give low values
[13] = S. cerevisiae deletion strains, locus YJR043C, strain POL32, hits give low values
[14] = S. cerevisiae deletion strains, locus YLR039C, strain RIC1, hits give low values
[15] = S. cerevisiae deletion strains, locus YLR058C, strain SHM2 (second series), hits give low values
[16] = S. cerevisiae deletion strains, locus YLR085C, strain ARP6, hits give low values
[17] = S. cerevisiae deletion strains, locus YLR262C, strain YPT6, hits give low values
[18] = S. cerevisiae deletion strains, locus YML094W, strain GIM5, hits give low values
[19] = S. cerevisiae deletion strains, locus YMR219W, strain ESC1, hits give low values
[20] = S. cerevisiae deletion strains, locus YMR263W, strain SAP30, hits give low values
[21] = S. cerevisiae deletion strains, locus YNL153C, strain GIM3, hits give low values
[22] = S. cerevisiae deletion strains, locus YNL298W, strain CLA4 (second series), hits give low values
[23] = S. cerevisiae deletion strains, locus YNR030W, strain Alg12, hits give low values
[24] = S. cerevisiae deletion strains, locus YPL241C, strain CIN2, hits give low values
[25] = S. cerevisiae deletion strains, locus YPR135W, strain CTF4, hits give low values

Measured: normalized growth

CCNC(=O)C1OC(n2cnc3c(NCc4ccccc4)ncnc32)C(O)C1O (stereo not given)
inactive: [1] 0.989 | S. cerevisiae deletion strains, locus YAL040C, strain CLN3, hits give low values 0.987 | S. cerevisiae deletion strains, locus YCL061C, strain MRC1 (second series), hits give low values 1.01 | S. cerevisiae deletion strains, locus YDR363W, strain ESC2, hits give low values 0.958 | S. cerevisiae deletion strains, locus YER002W, strain NOP16, hits give low values 1.01 | [2] 0.979 | [3] 1 | [4] 1 | S. cerevisiae deletion strains, locus YNL128W, strain TEP1, hits give low values 0.959 | S. cerevisiae deletion strains, locus YNL175C, strain NOP13, hits give low values 0.967 | S. cerevisiae deletion strains, locus YNL197C, strain WHI3, hits give low values 0.95 | S. cerevisiae deletion strains, locus YNL224C, strain SQS1, hits give low values 0.984 | [5] 0.99 | S. cerevisiae deletion strains, locus YOR083W, strain WHI5 (second series), hits give low values 0.956 | [6] 1

Cc1noc(C)c1NC(N)=O
inactive: [1] 0.994 | [7] 0.989 | [8] 0.974 | [9] 0.979 | [10] 0.981 | [2] 0.983 | S. cerevisiae deletion strains, locus YGR229C, strain SMI1, hits give low values 1.03 | [11] 1.04 | [12] 0.968 | S. cerevisiae deletion strains, locus YJL187C, strain SWE1, hits give low values 0.998 | [13] 0.995 | [3] 1.04 | S. cerevisiae deletion strains, locus YKL190W, strain CNB1, hits give low values 1.01 | [14] 0.97 | [15] 0.992 | [16] 1.01 | [17] 0.997 | [18] 0.952 | [19] 0.993 | [20] 1.03 | [4] 1.21 | [21] 0.999 | [22] 0.978 | [5] 0.987 | [23] 0.987 | S. cerevisiae deletion strains, locus YOL006C, strain TOP1, hits give low values 1.04 | [6] 0.975 | [24] 0.986 | [25] 0.898

Cc1noc(N)c1C(N)=S
active: [24] 1.17 [resistant]
inactive: [1] 0.986 | [7] 1 | [8] 1.02 | S. cerevisiae deletion strains, locus YDL134C, strain PPH21, hits give low values 0.993 | [9] 1 | [10] 1 | [2] 1.02 | [11] 1.05 | [12] 1 | [13] 1.01 | [3] 1.05 | [14] 1.05 | [15] 1 | [16] 1.17 | [17] 1.01 | [18] 0.99 | [19] 1.01 | [20] 1 | [21] 1.01 | [22] 1.03 | [5] 0.998 | [23] 0.995 | [6] 1.01 | [25] 0.982 | S. cerevisiae strains, strain wild type, hits give low values 0.986
